5 molecules from PubChem BioAssay (NCATS) can be followed below.

Results filed as inconclusive are left out. Calls of active or inactive are those of the source. Unless noted, calls follow the shape of the dose curve; as a rule, active = well fitted curve in either direction with a large enough effect (not every such curve was filed as active); inconclusive = small, poorly fitted or top-dose-only effect, or another doubt; inactive = flat fitted curve, though single readings scatter. Some results are limits rather than exact numbers.

In assay [1] the target is Lysosomal acid glucosylceramidase (Homo sapiens) (UniProt P04062). Put plainly: Glucocerebrosidase-p2 (AID 348; in the data active = potency below about 10 µM; also: potency is read from the fitted curve at half-maximal effect). As to conditions: purified GBA, blue fluorogenic substrate, 40 min. Summed up:
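Normal human glucocerebrosidase (0.2 nM) with blue fluorogenic substrate (80 uM final) in citrate/phosphate pH 5.9 with 10mM sodium taurocholate, 0.01% tween-20; 40 min RT, NaOH/glycine stop; fluorescence Ex 365/Em 440; AC50 from a titration from 0.6 nM upwards.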

The nature of assay [2]: AP1 Signaling Pathway (AID 357).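 Also: ME-180 reporter cells stimulated with EGF at its EC50 level; % is scaled to controls: 0 for no effect and ±100 for the full control effect.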 Particulars: ME-180 AP-1-bla reporter, EGF-induced, beta-lactamase ratio, 5 h; at 7.69 µM (top of the series) unless noted. Summed up: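 A ratiometric CCF4 readout (405 nm excitation; 460 and 530 nm emission) quantified AP-1-driven beta-lactamase in ME-180 cells after 5 h with compound and EC50 EGF; AC50 values were derived for activators and inhibitors.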

The target of assay [3] is Cytochrome P450 1A2 (Homo sapiens) (UniProt P05177). Put plainly: p450-cyp1a2 (AID 410; calls by dose curve; also: potency is read from the fitted curve at half-maximal effect;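 as to activity change, negative = inhibition: -100% = full effect of reference inhibitor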). Particulars: recombinant CYP1A2, luciferin-ME demethylation, luminescence; series mostly up to 57 µM. In outline: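 O-Demethylation of luciferin 6' methyl ether by human CYP1A2 is monitored as luciferase luminescence. Substrate sits at Km (100uM); enzyme is 20nM. Values are scaled to 57 uM furafylline as maximal inhibition.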
Chain of Cytochrome P450 1A2 (Homo sapiens) (P05177 whole entry, looked up): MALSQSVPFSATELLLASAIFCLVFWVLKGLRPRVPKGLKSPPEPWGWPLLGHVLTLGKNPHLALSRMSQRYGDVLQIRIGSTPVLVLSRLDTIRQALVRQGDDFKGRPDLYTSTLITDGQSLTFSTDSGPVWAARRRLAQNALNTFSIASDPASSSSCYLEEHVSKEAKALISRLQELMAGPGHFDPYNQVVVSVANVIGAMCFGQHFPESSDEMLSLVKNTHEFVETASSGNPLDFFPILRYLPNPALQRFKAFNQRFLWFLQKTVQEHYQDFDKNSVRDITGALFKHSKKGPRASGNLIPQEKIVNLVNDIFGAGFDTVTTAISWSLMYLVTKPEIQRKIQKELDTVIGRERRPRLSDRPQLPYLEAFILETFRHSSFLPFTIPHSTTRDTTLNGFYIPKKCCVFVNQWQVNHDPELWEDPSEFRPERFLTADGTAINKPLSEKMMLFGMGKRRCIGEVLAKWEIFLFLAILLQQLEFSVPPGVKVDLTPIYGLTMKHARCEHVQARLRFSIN

Assay [4] is described as follows: NFAT Signaling Pathway (AID 444).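 Also: carbachol stimulus at about its EC50 of 1 µM final; % is scaled to controls: 0 for no effect and ±100 for the full control effect.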 Particulars: Jurkat NFAT-bla M1, carbachol, beta-lactamase ratio, 5 h; at 7.69 µM (top of the series) unless noted. Summed up:
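Jurkat cells with NFAT-driven β-lactamase reporter and co-expressed M1 receptor, stimulated with carbachol (final 1 uM, ~EC50), compound titration, 5 h at 37 °C. CCF4 loaded 1 h at RT; 460/530 nm ratio gave %activity and AC50.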

Assay [5] in a line: Stat Signaling Pathway (AID 446).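 Also: ME-180 cervical cancer cells given 40 pM IL-6 alongside compound; SIE-controlled beta-lactamase reporter measured as 460/530 nm FRET emission ratio; % is scaled to controls: 0 for no effect and ±100 for the full control effect.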 As to conditions: ME-180 (cervical carcinoma) SIE beta-lactamase reporter, IL-6 stimulated, 5 h; at 7.69 µM (top of the series) unless noted. In outline: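 Emission at 460 and 530 nm (excitation 405 nm) reports SIE-controlled beta-lactamase in ME-180 cells. Cells received compound with 40 pM IL-6 for 5 hrs at 37 C; data scaled between 300 pM IL-6 and 125 nM JAK-inhibitor controls.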

For assay [6], the target named is Glucocorticoid receptor (Homo sapiens) (UniProt P04150). Put plainly: GR-EFC Redistribution (AID 451; calls by dose curve; also: potency is read from the fitted curve at half-maximal effect). As to conditions: CHO-K1 GR-EFC translocation, beta-gal luminescence, 2 h. Summed up:
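CHO-K1 cells expressing nuclear EA and GR-ED fragments of b-gal; compounds titrated up to 46 uM final, 2 h at 37 C. GR nuclear translocation read as complemented b-gal luminescence after 1 h RT detection.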

Assay [7] concerns the target Mitogen-activated protein kinase 10 (Mus musculus) (UniProt Q61831). Put plainly: JNK3 AlphaScreen Assay (AID 530).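 Also: kinase came from lysate of stimulated human HepG2 cells; signal reports phosphorylation of biotinylated GST-cJun 1-79 at Ser73 with 10 µM ATP; % is scaled to controls: 0 for no effect and ±100 for the full control effect.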 Particulars: JNK3 lysate, c-Jun phosphorylation; series mostly up to 57.1 µM. Summed up:
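Activity was read by AlphaScreen after JNK3-containing HepG2 lysate (cytokine pre-activated) phosphorylated biotinylated GST-cJun with 10 uM ATP at room temperature. Phospho-Ser73 cJun antibody with Protein-A acceptor beads provided detection.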
On the technique in general: In Alpha technology, singlet oxygen from a donor bead excites a nearby acceptor bead.

The target of assay [8] is 3',5'-cyclic-AMP phosphodiesterase 4B (Homo sapiens) (UniProt Q07343). Kind of assay: qHTS Assay for Inhibitors of PDE-IV (AID 607; active = well fitted activation curve with a large enough effect in the main read-out, with a control signal flat, not every such curve was filed as active; also: % of control where 0% means no effect). Particulars: HEK293 ACTOne CNG channel cells, membrane potential fluorescence; series mostly up to 22.9 µM. Summed up:
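The readout is membrane depolarisation from a cAMP-sensing CNG channel, detected with a potential dye at ex 535/em 590. Cells were HEK293-derived (endogenous PDE-IV) at 1000 cells/well, titrated up to 22.9 uM final.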

The target of assay [9] is Cytochrome P450 3A4 (Homo sapiens) (UniProt P08684). Kind of assay: qHTS Assay for Activators of Cytochrome P450 3A4 (AID 885; active = well fitted curve in the direction sought with a large enough effect; an effect the other way counts as inactive or inconclusive; also: nearly all actives have a fitted effect of over 65% in size). Particulars: recombinant CYP3A4, Luciferin-PPXE luminescence, 60 min; series mostly up to 57.1 µM. In outline: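 Activators are scored by enhanced luminescence from CYP3A4 conversion of luciferin-PPXE (25uM, equal to KM) to luciferin, after 60 min at RT with an NADPH-regenerating system.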
Chain of Cytochrome P450 3A4 (Homo sapiens) (P08684 whole entry, looked up): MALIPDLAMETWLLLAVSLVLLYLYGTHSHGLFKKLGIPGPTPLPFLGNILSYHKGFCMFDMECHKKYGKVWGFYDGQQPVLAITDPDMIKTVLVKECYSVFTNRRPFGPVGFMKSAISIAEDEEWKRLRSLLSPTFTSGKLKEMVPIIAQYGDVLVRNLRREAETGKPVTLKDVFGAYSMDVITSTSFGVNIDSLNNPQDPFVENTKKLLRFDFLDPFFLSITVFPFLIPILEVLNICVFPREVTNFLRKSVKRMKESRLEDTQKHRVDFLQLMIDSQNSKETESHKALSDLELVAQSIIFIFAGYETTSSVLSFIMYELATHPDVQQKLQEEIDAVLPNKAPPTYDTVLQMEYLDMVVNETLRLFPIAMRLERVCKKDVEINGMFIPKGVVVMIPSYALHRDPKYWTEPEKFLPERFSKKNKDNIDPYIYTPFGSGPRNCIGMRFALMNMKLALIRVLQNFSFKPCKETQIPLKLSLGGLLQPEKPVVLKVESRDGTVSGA

A short description of assay [10]: qHTS Assay for Lipid Storage Modulators (AID 1519; calls by dose curve). As to conditions: Drosophila S3 cells, BODIPY lipid droplet/cell ratio, laser cytometry, cells loaded with oleic acid; for activity change, negative = inhibition: at 57.5 µM (top of the series). In outline: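 Cells seeded at 5,000 per well were treated with compounds over a concentration series and loaded with oleic acid (400 uM, as added). Lipid droplet fluorescence (488 nm excitation, 500-530 nm channel) was read by laser-scanning cytometry and normalized to 20 uM Triacsin C.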
In general terms: In qHTS, concentration-response curves come from the screen itself.

Assay [11] is described as follows: Primary qHTS for small molecule stabilizers of the endoplasmic reticulum resident proteome: Secreted ER Calcium Modulated Protein (SERCaMP) assay (AID 1508630; active = well fitted curve in the direction sought with a large enough effect; an effect the other way counts as inactive or inconclusive; also: % is scaled to controls: 0 for no effect and ±100 for the full control effect). Particulars: SH-SY5Y GLuc-SERCaMP (Gaussia luciferase released on ER calcium loss) secretion, thapsigargin, luminescence; series mostly up to 38.4 µM. In outline: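 The SH-SY5Y reporter protocol was run at 3 concentrations up to 38.3 uM (primary) or 11 concentrations (follow-up): 16 h compound, 100 nM thapsigargin for 4 h, then extracellular luciferase luminescence.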

For assay [12], the target named is Cytochrome P450 2D6 (Homo sapiens) (UniProt P10635). Put plainly: qHTS Assay for Inhibitors and Substrates of Cytochrome P450 2D6 (AID 891; active = well fitted curve in the direction sought with a large enough effect; an effect the other way counts as inactive or inconclusive; also: potency is read from the fitted curve at half-maximal effect; nearly all actives have a fitted effect of over 60% in size). Particulars: recombinant CYP2D6, luciferin-ME EGE luminescence; series mostly up to 57.1 µM. In outline: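 Luminescent read-out of luciferin formed by 5 nM human CYP2D6 demethylating 30 uM Luciferin-ME EGE (Km level) over 60 min at room temperature after NADPH regeneration addition. Data normalized to full inhibition by 1.43 uM quinidine.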
Chain of Cytochrome P450 2D6 (Homo sapiens) (P10635 whole entry, looked up): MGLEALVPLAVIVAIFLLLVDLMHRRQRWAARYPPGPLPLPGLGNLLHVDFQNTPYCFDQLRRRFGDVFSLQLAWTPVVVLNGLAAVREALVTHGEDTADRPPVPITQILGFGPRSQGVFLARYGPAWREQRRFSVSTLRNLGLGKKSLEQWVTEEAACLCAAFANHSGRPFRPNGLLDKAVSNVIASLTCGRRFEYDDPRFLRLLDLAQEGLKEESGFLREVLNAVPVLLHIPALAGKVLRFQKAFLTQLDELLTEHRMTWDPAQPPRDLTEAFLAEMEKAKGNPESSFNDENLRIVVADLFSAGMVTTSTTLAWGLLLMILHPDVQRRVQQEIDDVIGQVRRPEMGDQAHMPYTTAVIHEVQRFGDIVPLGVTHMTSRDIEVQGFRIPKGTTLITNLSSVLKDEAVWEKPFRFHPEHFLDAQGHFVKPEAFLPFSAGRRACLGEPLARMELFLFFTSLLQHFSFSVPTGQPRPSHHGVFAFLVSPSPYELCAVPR

Assay [13] has as its target Cytochrome P450 2C19 (Homo sapiens) (UniProt P33261). Kind of assay: qHTS Assay for Inhibitors and Substrates of Cytochrome P450 2C19 (AID 899; active = well fitted curve in the direction sought with a large enough effect; an effect the other way counts as inactive or inconclusive; also: potency is read from the fitted curve at half-maximal effect; nearly all actives have a fitted effect of over 60% in size). As to conditions: recombinant CYP2C19, luciferin-H EGE luminescence; series mostly up to 57.1 µM. Summed up: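 Signal comes from luciferase acting on luciferin released by CYP2C19-mediated hydroxylation of Luciferin-H EGE, 10uM (KM). Assay mix: 5nM enzyme, 50mM KPO4; 60 min at 37C with NADPH regeneration. Data normalized against 57uM ketoconazole.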

The mark [14] stands for this setting: measured here: cell count channel max response.
[15] abbreviates: measured here: lipid channel max response.

Chain of Lysosomal acid glucosylceramidase (Homo sapiens) (P04062 whole entry, looked up): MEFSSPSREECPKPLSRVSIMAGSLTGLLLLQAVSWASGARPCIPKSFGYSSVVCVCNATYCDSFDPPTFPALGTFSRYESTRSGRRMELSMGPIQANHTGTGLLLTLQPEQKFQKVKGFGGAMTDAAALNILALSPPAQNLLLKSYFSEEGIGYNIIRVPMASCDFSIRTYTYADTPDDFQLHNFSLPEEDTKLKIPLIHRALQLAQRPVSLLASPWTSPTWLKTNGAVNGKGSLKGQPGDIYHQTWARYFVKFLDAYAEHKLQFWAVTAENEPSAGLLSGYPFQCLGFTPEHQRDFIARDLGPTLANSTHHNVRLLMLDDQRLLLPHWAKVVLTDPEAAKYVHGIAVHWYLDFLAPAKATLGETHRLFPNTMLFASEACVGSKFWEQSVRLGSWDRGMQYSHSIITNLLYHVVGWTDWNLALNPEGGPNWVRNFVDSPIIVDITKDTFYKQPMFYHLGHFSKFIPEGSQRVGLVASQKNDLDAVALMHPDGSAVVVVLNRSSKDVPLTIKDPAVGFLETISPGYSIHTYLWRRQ
Chain of 3',5'-cyclic-AMP phosphodiesterase 4B (Homo sapiens) (Q07343 whole entry, looked up): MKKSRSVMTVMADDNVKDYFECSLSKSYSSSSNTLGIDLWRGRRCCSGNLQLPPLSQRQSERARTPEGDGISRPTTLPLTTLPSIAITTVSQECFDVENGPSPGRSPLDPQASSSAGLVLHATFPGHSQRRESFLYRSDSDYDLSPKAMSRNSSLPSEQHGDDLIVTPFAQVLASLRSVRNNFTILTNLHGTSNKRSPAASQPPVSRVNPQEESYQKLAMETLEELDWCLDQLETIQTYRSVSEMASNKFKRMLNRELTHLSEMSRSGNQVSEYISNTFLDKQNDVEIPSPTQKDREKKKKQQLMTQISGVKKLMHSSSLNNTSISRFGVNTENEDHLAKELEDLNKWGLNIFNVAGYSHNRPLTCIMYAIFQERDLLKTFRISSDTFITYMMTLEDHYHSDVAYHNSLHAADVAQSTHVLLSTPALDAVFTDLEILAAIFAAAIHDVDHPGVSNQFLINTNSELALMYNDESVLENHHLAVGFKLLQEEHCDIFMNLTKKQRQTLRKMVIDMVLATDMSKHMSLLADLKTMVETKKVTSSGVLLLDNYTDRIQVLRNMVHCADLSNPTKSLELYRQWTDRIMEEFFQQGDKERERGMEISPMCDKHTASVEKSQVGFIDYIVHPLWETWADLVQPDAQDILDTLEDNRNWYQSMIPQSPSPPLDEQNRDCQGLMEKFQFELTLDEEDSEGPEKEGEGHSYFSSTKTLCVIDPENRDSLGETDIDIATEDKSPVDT
Chain of Glucocorticoid receptor (Homo sapiens) (P04150 whole entry, looked up, the tested form may be a part): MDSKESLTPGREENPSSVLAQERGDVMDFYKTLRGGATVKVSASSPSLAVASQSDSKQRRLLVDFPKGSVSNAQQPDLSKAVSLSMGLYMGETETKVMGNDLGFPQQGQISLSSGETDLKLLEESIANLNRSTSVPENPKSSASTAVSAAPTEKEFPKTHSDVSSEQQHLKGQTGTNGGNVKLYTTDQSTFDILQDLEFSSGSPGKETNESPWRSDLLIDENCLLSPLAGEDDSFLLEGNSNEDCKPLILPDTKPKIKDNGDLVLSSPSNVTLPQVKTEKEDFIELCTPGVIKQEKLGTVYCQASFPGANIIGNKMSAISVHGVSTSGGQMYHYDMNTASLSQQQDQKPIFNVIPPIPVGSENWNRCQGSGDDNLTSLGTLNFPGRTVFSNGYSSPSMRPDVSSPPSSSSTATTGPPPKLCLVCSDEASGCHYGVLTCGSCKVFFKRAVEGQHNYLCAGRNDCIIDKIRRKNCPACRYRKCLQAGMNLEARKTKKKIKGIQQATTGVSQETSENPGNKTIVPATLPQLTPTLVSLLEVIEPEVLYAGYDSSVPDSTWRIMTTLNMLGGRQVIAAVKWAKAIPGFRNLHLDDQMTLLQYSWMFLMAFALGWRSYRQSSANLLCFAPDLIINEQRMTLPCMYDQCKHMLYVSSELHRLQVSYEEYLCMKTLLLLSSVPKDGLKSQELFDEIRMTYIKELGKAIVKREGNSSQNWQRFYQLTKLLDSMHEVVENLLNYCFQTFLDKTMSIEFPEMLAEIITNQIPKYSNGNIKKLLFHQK
Chain of Cytochrome P450 2C19 (Homo sapiens) (P33261 whole entry, looked up): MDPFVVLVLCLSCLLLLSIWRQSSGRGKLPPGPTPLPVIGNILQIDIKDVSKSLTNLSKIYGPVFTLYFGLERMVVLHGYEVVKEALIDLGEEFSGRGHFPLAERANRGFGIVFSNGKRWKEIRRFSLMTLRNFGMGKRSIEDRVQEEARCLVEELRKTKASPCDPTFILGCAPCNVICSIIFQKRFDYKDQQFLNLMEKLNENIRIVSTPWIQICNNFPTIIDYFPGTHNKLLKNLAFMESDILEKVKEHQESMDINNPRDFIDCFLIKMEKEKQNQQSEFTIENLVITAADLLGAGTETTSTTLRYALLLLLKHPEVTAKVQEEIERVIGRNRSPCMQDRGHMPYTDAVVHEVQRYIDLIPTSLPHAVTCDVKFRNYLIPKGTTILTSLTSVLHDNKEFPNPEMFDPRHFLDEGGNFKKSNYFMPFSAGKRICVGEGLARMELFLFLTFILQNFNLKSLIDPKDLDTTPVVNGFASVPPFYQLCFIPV

Turning to `O=C(Nc1cccc(F)c1)N1CC[C@@]2(CCCNC2)C1`, the Potency is > 11.4 µM (inactive) in assay [1] and > 46 µM (inactive) in assay [6]. Besides, the activity change, negative = inhibition in [2] is 2.44% (inactive); in assay [4], -0.699% (inactive); in assay [10] it was 3.99% (inactive). Moreover, the Potency result in [3], in [8], in assay [9] and in [11] was “inactive” each time. In [5], the activity, negative = inhibition was -0.756% (inactive). For the same molecule, the molecule was classed as inactive in assay [7]. Also, the max response is -1.25% in assay [10] (setting [14]) and 6.61% in [10] (setting [15]).
Consider `CC(=O)N1CCC[C@@]2(CCN(Cc3ccccc3)C2)C1`, for which the Potency was > 11.4 µM (inactive) in assay [1] and > 46 µM (inactive) in assay [6]. For the same molecule, the activity change, negative = inhibition in assay [2] was -2.69% (inactive); in [4], 17.1% (inactive); in [10], 6.41% (inactive). Besides, the Potency entry in assay [3], in [8], in [9] and in [11] was “inactive” throughout. Besides, the activity, negative = inhibition in assay [5] is -3.06% (inactive). The result in assay [7] was inactive. Also, the max response in assay [10] (setting [14]) turned out to be 8.55%; in assay [10] (setting [15]), 16.4%.
`CC(C)CN1CC[C@@]2(CCCN(S(=O)(=O)c3ccccc3)C2)C1`: the Potency in assay [1] was > 11.4 µM (inactive); in [3], 25.1 µM (active); in assay [6] it was > 46 µM (inactive); in assay [12], 0.501 µM (active). Moreover, the activity change, negative = inhibition in [2] is 1.83% (inactive); in assay [4], -7.95% (inactive); in assay [10], 4.19% (inactive). In assay [5], the activity, negative = inhibition was -0.418% (inactive). In addition, the molecule was called inactive in assay [7]. The Potency result in [8], in [9] and in assay [11] was “inactive” throughout. The max response in [10] (setting [14]) was determined as 1.96%; in assay [10] (setting [15]) it was 9.28%.
Take `COc1ccccc1CN1CC[C@@]2(CCCN(C(=O)c3cccn3C)C2)C1`: the Potency in assay [1] was > 11.4 µM (inactive); in [6], > 46 µM (inactive); in [12], 0.316 µM (active). In addition, the activity change, negative = inhibition is -17% (inactive) in [2], -9.11% (inactive) in assay [4] and 3.67% (inactive) in assay [10]. Besides, the Potency result in assay [3], in assay [8], in assay [9] and in [11] was “inactive” each time. Further, the activity, negative = inhibition in [5] was -10.5% (inactive). Besides, the molecule was called inactive in assay [7]. Further, the max response in assay [10] (setting [14]) was found to be 9.96%; in assay [10] (setting [15]), 13.2%.
For `O=C(c1ccncc1)N1CCC2(CC1)CN(c1ccccc1)C2`, the Potency in assay [1] was > 11.4 µM (inactive); in assay [6], > 46 µM (inactive); in [12] it was 7.94 µM (active); in assay [13] it was 0.316 µM (active). For the same molecule, the results for the activity change, negative = inhibition in assay [2], in assay [4] and in assay [10] were -2.66% (inactive), 4.65% (inactive) and 6.84% (inactive), respectively. The Potency entry in assay [3], in [8] and in [11] was “inactive” in each case. The activity, negative = inhibition in [5] was 3.39% (inactive). Further, the result in [7] was inactive. Besides, the max response turned out to be 9.42% in assay [10] (setting [14]) and 18.7% in assay [10] (setting [15]).
